Test results as given in PubChem BioAssay (NCATS).
A number with no mark means an inactive call. Results filed as inconclusive are left out. Calls of active or inactive are those of the source. The call rests on the fitted dose curve; in most records, active means well fitted curve in the direction sought with a large enough effect; inconclusive means small, poorly fitted or top-dose-only effect, or another doubt; inactive means no such curve, though single readings can be large; an effect the other way counts as inactive or inconclusive.

assay: Cell Viability - LYMP2-001 (AID 921); settings: LYMP2-001 lymphoblastoid cell viability; series mostly up to 92.2 µM; activity change, negative = cytotoxic: at the top concentration; further: nearly all actives have a fitted effect of over 70% in size; further: potency means the concentration at half of the fitted maximal effect;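 on activity change, negative = cytotoxic: 0% = DMSO only and full inhibition = tetraoctylammonium bromide control wells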
Procedure, shortened: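 Cellular ATP loss read by luciferase luminescence after 24 h compound exposure at 37 C in complete medium. LYMP2-001 lymphoblastoid cells, 2500/well; qHTS concentration-response data fitted with Hill equation for AC50.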

| Compound | Potency | activity change, negative = cytotoxic [%] |
| --- | --- | --- |
| CC(=O)[O][Hg][c]1ccccc1 | 0.501 µM (active) | – |
| COc1ccc(C(c2ccc(OC)cc2)C(Cl)(Cl)Cl)cc1 | inactive | – |
| COC(C)(C)CCCC(C)C/C=C/C(C)=C/C(=O)OC(C)C (centres undefined) | – | -8.27 |
| Cc1cc(O)ccc1Cl | – | -27.1 |

assay: Confirmation and Secondary Assay for Modulators of Hemoglobin Beta Chain Splicing at IVS2 705 locus (AID 930); settings: HeLa EGFP-705 splicing reporter, GFP fluorescence, 48 h; series mostly up to 46.1 µM; activation: at the top concentration;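 further: HeLa cells stably expressing the EGFP-705 splicing reporter; GFP fluorescence per well restored by corrected splicing of the IVS2-705 intron in EGFP; % of control where 0% means no effect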
Procedure, shortened: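 HeLa EGFP-705 reporter; 500 cells/well, o/n 37C 5% CO2; cpd 2 d; 488 ex/500-520 em laser scan; total peak GFP intensity/well. Ref: 500 nM […] antisense PNA.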

| Compound | activation | outcome |
| --- | --- | --- |
| CC(=O)[O][Hg][c]1ccccc1 | -0.393% | – |
| COc1ccc(C(c2ccc(OC)cc2)C(Cl)(Cl)Cl)cc1 | 0.471% [at 38.3 µM] | – |
| CCCCCCCCCCCCCCCC[N+](C)(C)C | -0.761% | – |
| O=C(O)CC[N+](=O)[O-] | 4.99% | – |
| COC(C)(C)CCCC(C)C/C=C/C(C)=C/C(=O)OC(C)C (centres undefined) | -1.23% | – |
| O=C1CCCN1CC#CCN1CCCC1 | 0.0733% | – |
| NCCc1c[nH]c2ccccc12 | 3.58% | – |
| CCC(=O)OC1CCC2C3CCC4=CC(=O)CC[C@@]4(C)C3CC[C@]12C (some centres undefined) | 0.642% | – |
| CC[C@@]1(O)C(=O)OCc2c1cc1n(c2=O)Cc2cc3ccccc3nc2-1 | – | inactive |
| C#CC1(O)CCC2C3CCC4=CC(=O)CCC4(C)C3CCC21C (centres undefined) | -1.23% | – |
| NC(N)=NOCCC(N)C(=O)O (centres undefined) | 0.717% | – |
| O=C(O)CCCOc1ccc(Cl)cc1Cl | 0.0106% [at 38.3 µM] | – |
| CC(Cc1ccc(O)cc1)NCC(O)c1cc(O)cc(O)c1 (centres undefined) | 0.551% | – |
| Cc1nccc2c1[nH]c1ccccc12 | -0.0974% [at 38.3 µM] | – |
| Cc1cc(O)ccc1Cl | -1.03% | – |
